KCNQ2 inh: KCNQ2 (rat) channel inhibition; B-score at 10 µM; 310,000 compounds, 1.1% hits; CHO-K1 KCNQ2, FluxOR thallium flux, 20 min; hits give low values; O88943;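 active = fluorescence ratio B-score at most minus 3 library SDs, with starting brightness B-score within 2 library SDs, cut at about -5.5 in these data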
KCNQ2 enhance: enhances the rat KCNQ2 potassium channel | CHO-K1 KCNQ2, FluxOR thallium flux fluorescence; hits give high values | 310,000 compounds, 0.54% hits | B-score at 10 µM;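 active = fluorescence ratio B-score at least 3 SD of library B-scores, with initial fluorescence B-score within 3 of them, cut at about 5.3 in these data; same plate scores as AID 2156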;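 note: B-score of peak minus minimum over baseline fluorescence ratio after K+ and Tl+ stimulus; positive B-score means potentiation of KCNQ2 with more thallium influx and brighter signal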
Kir21 confirm: confirmation of mouse Kir2.1 potassium channel inhibitors; shares compounds with KCNQ2 enhance; Kir2.1-expressing cells, FluxOR thallium flux fluorescence; hits give low values; Tl flux remaining, % of negative control (hits give low values), % at 10 µM; 2,300 compounds, 41% hits;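 active = Primary-screen hit whose thallium flux fell at least 3 control SD below untreated wells in both duplicates, with normal baseline fluorescence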;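 note: 0% = blank wells without stimulus and 100% = stimulated no-compound controls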
HEK293 Tl flux: parental HEK293 activity in Kir2.1 inhibitor counter-screen | shares compounds with KCNQ2 enhance | parental HEK293 cells, FluxOR thallium flux fluorescence; 0% = unstimulated blank wells | FluxOR signal as % of negative control (100 = no effect), % at 10 µM | 2,300 compounds, 19% hits;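 active = dye signal at least 3 control SD above or below untreated wells in both duplicates, raw fluorescence within 3, either direction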;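 note: percent is based on the flux ratio of peak minus minimum fluorescence over baseline F0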
CHO-K1 Tl ctr: alters thallium flux in parental CHO-K1 cells, KCNQ2 counter-screen; shares compounds with KCNQ2 enhance; FluxOR thallium flux fluorescence; zero = vehicle mean+3SD, 100% = vehicle-minus-blank window; activity increase over 3SD of controls, % at 10 µM; 1,200 compounds, 43% hits; AID 2282;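 active = signal rise of at least 3 SD above the untreated control mean, in both duplicate wells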;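 note: counter screen of KCNQ2 potentiator hits so any rise reflects channel-independent effects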
KCNQ1 sel pot: tests whether KCNQ2 potentiators also act on human KCNQ1. shares compounds with KCNQ2 enhance. CHO KCNQ1 stable, FluxOR thallium flux fluorescence; beyond 3SD, as % of vehicle-control signal. activation over 3SD threshold, % at 10 µM. 1,200 compounds, 28% hits;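 active = fluorescence ratio rise of at least 3 SD of vehicle wells above their mean, in both replicate wells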;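 note: 0% = vehicle mean plus 3 SD and 100% = vehicle minus unstimulated blank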
Target sequence (P51787 whole entry, looked up): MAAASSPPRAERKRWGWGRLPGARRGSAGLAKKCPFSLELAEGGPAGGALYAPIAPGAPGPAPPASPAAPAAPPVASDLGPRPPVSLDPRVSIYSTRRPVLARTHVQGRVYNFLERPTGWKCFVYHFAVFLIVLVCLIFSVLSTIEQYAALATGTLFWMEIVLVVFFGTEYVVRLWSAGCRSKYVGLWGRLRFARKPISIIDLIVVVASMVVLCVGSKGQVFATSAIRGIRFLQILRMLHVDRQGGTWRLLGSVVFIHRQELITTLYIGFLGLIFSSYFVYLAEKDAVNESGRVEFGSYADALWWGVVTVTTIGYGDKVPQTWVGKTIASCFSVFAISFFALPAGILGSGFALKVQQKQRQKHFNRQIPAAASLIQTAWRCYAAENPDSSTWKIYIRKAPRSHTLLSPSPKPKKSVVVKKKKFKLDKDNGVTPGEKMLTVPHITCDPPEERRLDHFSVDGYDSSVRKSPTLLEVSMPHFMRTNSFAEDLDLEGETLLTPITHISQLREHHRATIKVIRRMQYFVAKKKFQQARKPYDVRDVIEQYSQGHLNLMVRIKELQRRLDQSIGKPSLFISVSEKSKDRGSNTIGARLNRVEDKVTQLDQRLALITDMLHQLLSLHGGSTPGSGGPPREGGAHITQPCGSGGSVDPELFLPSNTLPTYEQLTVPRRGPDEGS
KCNQ2 pot confirm: rat KCNQ2 channel potentiator confirmation | shares compounds with KCNQ2 enhance | CHO-KCNQ2 cells, FluxOR thallium flux fluorescence | potentiation, less the hit threshold, % at 10 µM | 1,200 compounds, 68% hits | AID 2287;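 active = fluorescence ratio rising 3 SD or more over the vehicle control mean in both replicates, plus primary screen hit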;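 note: peak minus minimum thallium fluorescence divided by baseline after K/Tl stimulus; 0% = vehicle mean plus 3 SD and 100% = vehicle minus unstimulated blank difference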
Kir2-1 sel: tests whether KCNQ2 potentiators also affect mouse Kir2.1; shares compounds with KCNQ2 enhance; HEK293 Kir2.1, FluxOR thallium flux fluorescence; activity over 3SD threshold, % at 10 µM; 1,200 compounds, 2% hits;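 active = fluorescence ratio rise of at least 3 SD above the vehicle-control mean, seen in both replicates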;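 note: 0% = vehicle mean plus 3 SD and 100% = vehicle minus no-stimulus blank window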
KCNQ2 W236L MoA: potentiates the retigabine-insensitive rat KCNQ2 W236L mutant channel; shares compounds with KCNQ2 enhance; CHO KCNQ2-W236L, automated patch clamp current; current increase over 3SD of negative controls (%), hits give high values, % at 25 µM; 940 compounds, 10% hits;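 active = current increase at least 3 SD of the untreated controls above them in both duplicate recordings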
* = called active by the depositor; i = inactive; . = no result shown. Rows were chosen to be rich in hits. Some 1.6% of all compounds tested hit in one or more screens of this group.

SMILES	KCNQ2 inh	KCNQ2 enhance	Kir21 confirm	HEK293 Tl flux	others
CCNc1c(NS(=O)(=O)c2ccc(Cl)s2)c(=O)oc2ccccc12	i	.	.	.
CCc1cc(/C(Cc2ccccn2)=N\O)c(O)cc1O	i	.	.	.
CC(=O)C(Sc1nc(N2CCOCC2)nc(N2CCOCC2)n1)C(=O)Nc1ccccc1 (stereo not given)	i	6.05*	i	i	CHO-K1 Tl ctr=10.3*;KCNQ1 sel pot=-4.1;KCNQ2 pot confirm=12.2*;Kir2-1 sel=-26.6;KCNQ2 W236L MoA=i
Cc1cc(CNC(=O)C2(C(F)(F)F)C/C(=C\Cc3ccccc3)CCCO2)nn1C (stereo not given)	i	.	.	.
CCOC(=O)c1c(N)sc(C(N)=O)c1C	i	.	.	.
c1ccc(-c2ccc(-c3ccncn3)cc2)cc1	i	1.31	.	.
O=C(Cn1ncc2c3ccccc3n(Cc3ccccc3F)c2c1=O)N1CCN(c2ccccn2)CC1	i	11.3*	i	i	CHO-K1 Tl ctr=37.9*;KCNQ1 sel pot=-10.0;KCNQ2 pot confirm=24.1*;Kir2-1 sel=-31.9;KCNQ2 W236L MoA=i
CCN(CC)S(=O)(=O)c1ccc(N2CCN(C)CC2)c(NC(=O)COc2ccc(F)cc2Cl)c1	i	.	.	.
COCCNC(=O)C(c1ccc(C)o1)N(C(=O)C(=O)NC1CCCCC1)c1ccc(F)cc1 (stereo not given)	i	.	.	.
COc1cccc(NC(=O)CCN2C(=O)c3ccccc3Sc3ncccc32)c1	i	0.6	.	.
S=C(NCCc1ccc(Cl)cc1)NCc1ccccc1	i	.	i	i
C#CCNC(=O)C1=C[C@@H](C2CC2)C[C@@H](OCc2ccc(CO)cc2)O1	i	0.66	51.0%*	i
CC(C)c1ccc(NC(=O)CN2CCN(C(=O)C3CCCO3)CC2)cc1 (stereo not given)	i	.	.	.
O=C(NNC1=C(C(=O)C(F)(F)F)CCC1)c1ccccc1Cl	i	19.1*	i	i	CHO-K1 Tl ctr=-8.2;KCNQ1 sel pot=-20.0;KCNQ2 pot confirm=73.5*;Kir2-1 sel=-28.2;KCNQ2 W236L MoA=i
COC/C=C/C1=CC2=CC(=O)C(C)(OC(=O)c3cnc4ccccc4n3)C(=O)C2=CN1C1CCCC1 (stereo not given)	i	0.15	.	.
NS(=O)(=O)c1ccc(CCNCc2ccccc2OCc2ccc(Cl)cc2)cc1	i	4.32	43.5%*	i
CNc1c(NS(=O)(=O)c2ccc(Br)cc2)c(=O)oc2ccccc12	i	.	.	.
Oc1c(Cl)cc(Cl)cc1C=Nc1ccc(Br)cc1	i	7.06*	i	i	CHO-K1 Tl ctr=-19.5;KCNQ1 sel pot=30.8*;KCNQ2 pot confirm=15.6*;Kir2-1 sel=-25.4;KCNQ2 W236L MoA=i
O=c1ccsn1Cc1ccccc1	i	5.65*	.	.	CHO-K1 Tl ctr=-17.8;KCNQ1 sel pot=-17.2;KCNQ2 pot confirm=-4.3;Kir2-1 sel=-63.2
Cc1cccc(/C=N/n2c(COc3ccccc3)n[nH]c2=S)c1	i	6.02*	i	158.5%*	CHO-K1 Tl ctr=-8.4;KCNQ1 sel pot=-13.6;KCNQ2 pot confirm=0.0*;Kir2-1 sel=-38.4;KCNQ2 W236L MoA=i
Cc1cc2ccc3ccccc3c2cc1CN(C)C	i	.	13.0%*	i
COc1ccc(CCNC(=O)CC(c2ccccc2)c2cccc(C)c2O)cc1OC (stereo not given)	i	1.4	.	.
COc1ccccc1NC(=O)CCN1C(=O)C2C3CCC(C3)C2C1=O (stereo not given)	i	1.43	.	.
CC1CCC(n2c(=S)[nH]c3ccccc3c2=O)CC1 (stereo not given)	i	10.6*	i	i	CHO-K1 Tl ctr=-1.4;KCNQ1 sel pot=82.7*;KCNQ2 pot confirm=27.0*;Kir2-1 sel=-26.8;KCNQ2 W236L MoA=i
COC(=O)c1ccc(Cn2nnc3c(=O)[nH]c(C4CCCN(S(=O)(=O)c5cccc(Cl)c5)C4)nc32)cc1 (stereo not given)	i	1.4	.	.
SMILES	KCNQ2 inh	KCNQ2 enhance	Kir21 confirm	HEK293 Tl flux	others
Cc1ccc(C(=O)NCCNC(=O)COc2ccccc2Cl)cn1	i	0.01	.	.
Cc1nn(C)c(C)c1NC(=S)Nc1ccc(S(=O)(=O)Nc2ncccn2)cc1	i	.	.	.
CC(Oc1ccc(Cl)cc1)c1ccnn1S(=O)(=O)c1ccc(Cl)cc1 (stereo not given)	i	.	.	.
CN(CC(=O)Nc1ccc(OC(F)(F)F)cc1)C1CCCCC1	i	.	.	.
CS(=O)(=O)c1ccc(C(=O)Nc2ccc(N3CCCCC3)cc2)c(Cl)c1	i	0.36	.	.
c1ccc(CSc2nnc(-c3cccs3)n2Cc2ccco2)cc1	-6.01*	-6.01	65.0%*	i
CCc1ccc(-c2nc(NC(=S)NC(=O)c3cccs3)sc2C)cc1	i	1.69	.	.
O=C1C(Cc2c[nH]c3ccccc23)NC(=S)N1Cc1ccccc1 (stereo not given)	i	.	48.0%*	i
COc1ccc(-c2nc(CS(=O)CC(=O)N3CCOCC3)c(C)o2)cc1OC (stereo not given)	i	.	.	.
O=C(NC(=S)Nc1ccc(N2CCCCC2)cc1)c1ccco1	i	8.46*	i	i	CHO-K1 Tl ctr=99.4*;KCNQ1 sel pot=4.1*;KCNQ2 pot confirm=39.7*;Kir2-1 sel=-25.2;KCNQ2 W236L MoA=i
O=C(CN1CCN(C(=O)C2CCCO2)CC1)Nc1cc(C(F)(F)F)ccc1Cl (stereo not given)	i	0.01	.	.
Cc1ccc(C(=O)Nc2c(-c3cccs3)nc3cc(C)ccn23)cc1	i	0.53	.	.
CCCCn1nc(CC(=O)NCCN(CC)CC)c2ccccc2c1=O	i	0.26	.	.
O=C(Nc1ccccc1)Nc1ncc([N+](=O)[O-])s1	i	7.81*	i	i	CHO-K1 Tl ctr=-22.6;KCNQ1 sel pot=90.2*;KCNQ2 pot confirm=15.2*;Kir2-1 sel=-67.0;KCNQ2 W236L MoA=i
CN(C)c1cccc(C(=O)Nc2cccc(S(=O)(=O)NC3=NCCC3)c2)c1	i	0.83	.	.
COc1ccccc1CNCC(c1ccccc1)c1ccccc1	i	.	48.5%*	i
CCCCNCc1cc(Br)c(OCc2cccs2)c(OC)c1	i	.	19.5%*	i
Nc1cc(N2CCCCC2)c(Cl)cc1[N+](=O)[O-]	i	9.2*	i	i	CHO-K1 Tl ctr=139.2*;KCNQ1 sel pot=-17.4;KCNQ2 pot confirm=45.3*;Kir2-1 sel=-27.4;KCNQ2 W236L MoA=27.9%*
COc1ccc(C(=O)NCc2nnc(SCC(=O)NC3CCCCC3)o2)cc1	i	.	.	.
Fc1ccc(COc2ccc(Br)cc2CNCc2ccncc2)cc1	i	.	.	.
O=C(NC1CC2CCCC(C1)N2Cc1ccccc1)c1ccc([N+](=O)[O-])cc1 (stereo not given)	i	.	.	.
CN(CCCN1c2ccccc2CCc2ccccc21)CC(=O)c1ccc(Cl)cc1	i	.	.	.
CC(C)n1cnc2c(N(C)c3ccccc3)nc(N(CCN(C)C)Cc3ccccc3)nc21	i	.	48.0%*	i
COc1cc2c(cc1OC)C(NNC(=O)c1ccc(Br)o1)=NC(C)(C)C2	i	.	.	.
COc1ccc(/C=N/n2c(-c3ccccc3)n[nH]c2=S)cc1	i	.	.	.
O=C(Cn1c(CO)nc2ccccc21)Nc1ccccc1Cl	i	0.1	i	i
COc1ccccc1C(=O)Nc1ccc(N2CCCCC2)cc1	i	.	.	.
CCOC(=O)c1c(-c2ccc(C)o2)csc1N	i	.	.	.
C/C(=N\Nc1nc2ccccc2[nH]1)c1ccc(C)o1	i	0.11	.	.

Source: PubChem (Johns Hopkins Ion Channel Center)
